Sampled rows, rich in hits. Any-hit rate of the full collection: about 4.7%.
ATXN2 expr inh: reduces ATXN2 reporter expression in HEK-293 cells; HEK-293 ATXN2-luciferase reporter, luminescence, 24 h; Potency, µM (highest dose often 57 µM), for the others: at the top dose activity change, negative = inhibition, usual class: inhibitors; hit rate 0.72% among 360,000; AID 1745845; note: potency is the fitted concentration of half-maximal effect; % is set by controls: 0 for no effect and ±100 for the full control effect; nearly all actives have a fitted effect of over 55% in size
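qHTS (up to 57 uM final) was run with 24 h compound exposure of reporter cells at 37 °C. Each well was multiplexed: SteadyGlo luminescence measured ATXN2-luciferase expression after a fluorogenic Gly-Phe-AFC viability readout (25 uM final).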
DRD3 agonist: D3 dopamine receptor (human) agonism | P35462 | D3R DiscoveRx beta-arrestin cells, luminescence, 90 min | max activation, % | hit rate 0.58% among 410,000; in the data active = max activation above about 30%; note: 0% is about no effect
Target sequence (P35462 whole entry, looked up): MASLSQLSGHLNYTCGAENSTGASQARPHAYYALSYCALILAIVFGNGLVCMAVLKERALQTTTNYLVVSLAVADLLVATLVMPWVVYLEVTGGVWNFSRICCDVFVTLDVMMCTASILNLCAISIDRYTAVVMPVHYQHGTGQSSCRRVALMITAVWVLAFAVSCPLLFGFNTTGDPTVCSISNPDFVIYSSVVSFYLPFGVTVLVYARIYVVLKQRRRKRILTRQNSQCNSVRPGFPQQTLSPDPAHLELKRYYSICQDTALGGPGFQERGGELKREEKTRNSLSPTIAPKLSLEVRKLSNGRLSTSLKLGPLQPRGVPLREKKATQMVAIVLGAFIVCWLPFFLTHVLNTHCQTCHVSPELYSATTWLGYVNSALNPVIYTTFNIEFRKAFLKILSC
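Agonist mode: compounds and dopamine controls were applied to plated cells for 90 min at 37 degrees C after an overnight attachment at 1500 cells/well. Luminescent read-out followed 30 - 60 minutes at room temperature with DiscoveRx detection reagent.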
DRD3 antagonist: antagonists of human D3 dopamine receptor | P35462 | D3R cells, DiscoveRx beta-arrestin luminescence, antagonist mode; stronger effect = lower value | max response, negative = inhibition, % | hit rate 2.5% among 360,000; in the data active = max response below about -50%; inconclusive = no clear call, values can overlap the other calls; note: % is set by controls: 0 for no effect and ±100 for the full control effect
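Cells expressing the human receptor were seeded at 1500 cells/well, incubated overnight at 37 degrees C in 5% CO2, then exposed to library compounds with dopamine controls for 90 minutes at 37 degrees C before luminescent detection.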
S2 tox: cell viability loss in ATXN counter-screen; Potency, µM (highest dose often 56.7 µM), most hits filed as cytotoxic; S2 cells (HEK-293 line with an ATXN2-luciferase reporter) viability, CellTiter-Fluor protease fluorescence, 24 h; AID 651635; hit rate 0.49% among 400,000; note: potency is the fitted concentration of half-maximal effect; nearly all actives have a fitted effect of over 40% in size
TGFb inhibitor: TGF-b pathway inhibition | hit rate 1.2% among 410,000 | Potency, µM (top dose mostly 46.1 µM), inactives show at the top dose activity, negative = inhibition, most hits filed as inhibitors | HepG2 CAGA-GFP TGF-b/SMAD3 reporter, GFP fluorescence, 18 h; TGF-beta stimulated, 500 pg/mL final | AID 588855; note: potency is the fitted concentration of half-maximal effect; % is set by controls: 0 for no effect and ±100 for the full control effect; nearly all actives have a fitted effect of over 65% in size
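First, reporter cells (HEPG2 CAGA-GFP) rested 2 h at 37 degrees C. Next, compounds were pinned in and TGF-beta added to 500 pg/mL final. After 18 h, GFP was imaged per cell and summed per well.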
HepG2 viability: kills HepG2 cells in TGF-b inhibitor counter-screen; HepG2 CAGA-GFP viability, ATP luminescence, 18 h; Potency, µM (top dose mostly 46.1 µM), inactives show at the top dose activity change, negative = cytotoxicity, most hits filed as cytotoxic; hit rate 0.76% among 410,000; AID 588856; note: potency is the fitted concentration of half-maximal effect
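CellTiter-Glo luminescence gave cytotoxicity after 18 hours at 37 degrees C. The cells were HepG2 CAGA-GFP in 1% FBS DMEM, stimulated with 500 pg/mL TGF-beta after compound addition. %Activity was normalised to no-cell wells (complete cell-killing) and DMSO (no toxicity), and curves were fitted and classified.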
Numbers without * were called inactive; i = inactive; ? = inconclusive; · = not tested or not shown; ! = a repeat was not active; [ ] = another dose, or the depositor's remark. Unless noted, calls come from the whole dose curve; as a rule, active = well fitted curve in the direction sought with a large enough effect; inconclusive = small, poorly fitted or top-dose-only effect, or another doubt; inactive = no such curve, though single readings can be large; an effect the other way counts as inactive or inconclusive.

SMILES	ATXN2 expr inh	DRD3 agonist	DRD3 antagonist	S2 tox	TGFb inhibitor	HepG2 viability
COc1ccccc1CN1C(=O)C(=O)c2cccc(C)c21	·	4	·	·	4%	1%
Cc1ccc(S(=O)(=O)Cn2nnnc2C(C(C)C)N2CCN(Cc3ccco3)CC2)cc1 (stereo unspecified)	-7%	-31	-59*	i	0%	-2%
C=CC(=O)N1C/C(=C/c2ccc(Cl)cc2)C(=O)/C(=C\c2ccc(Cl)cc2)C1	2.8µM*	-14	?	0.89µM*	2.2µM*	5µM*
COc1cc(O)c(C(CCN2CCCC2)c2ccc3c(c2)OCO3)c(OC)c1 (stereo unspecified)	3%	-29	8	i	2%	-19%
O=C(CSc1ccc(-c2cccnc2)nn1)Nc1ccc(F)cc1	-21%	-4	-63*	i	-5%	-1%
COc1ccc(N2CCN(C(c3ccccc3OC)c3nnnn3C3CCCC3)CC2)cc1 (stereo unspecified)	-32%	6	36	?	-7%	-11%
CC1(c2ccccc2)OC(C(=O)O)=CC1=O (stereo unspecified)	3%	2	·	i	·	·
NC(=S)N/N=C/c1ccc(C23CC4CC(CC(C4)C2)C3)cc1	?	-28	-89*	i	-14%	-10%
Cc1ccc(S(=O)(=O)N2[C@@H](c3ccc(C(C)(C)C)cc3)C(C(=O)O)=CC[C@H]2c2ccc(Cl)cc2)cc1	?	10	-11	?	?	-109%
O=C(CCC1COc2ccccc2O1)Nc1ccc(Cl)cn1 (stereo unspecified)	?	0	-52*	i	?	-28%
CC(C)(C)CC(=O)OCC(=O)[C@@]1(O)CC[C@H]2[C@@H]3CCC4=CC(=O)C=C[C@]4(C)[C@H]3[C@@H](O)C[C@@]21C	-14%	·	·	?	·	·
CC(=O)Nc1cccc(C(=O)/C=C/c2cccs2)c1	55%	-5	-62*	?	?	-12%
CCOC(=O)c1c(-c2ccccc2)c2cc(OC)ccc2n1CCCN(C)C	·	-21	-72*	i	?	18µM*
COC(=O)c1ccc(NC(=O)CC2C(=O)N(c3cccc(F)c3)C(=O)N2CC(C)C)cc1 (stereo unspecified)	-24%	-18	·	i	-3%	-7%
COc1cc(=O)n2c(c1C(=O)N1CCc3ccccc3C1)CCN(Cc1ccc(CO)o1)CC2	·	·	·	i	·	·
Cc1sc2ncnc(OCC(=O)NCc3cccs3)c2c1C	2%	7	-83*	i	-2%	-14%
Cc1ccc(C(=O)N2CCC(C(=O)c3ccc(F)cc3)CC2)cc1	·	1	0	i	-27%	0%
Cc1ccc2nc3c(cc(C(=O)NCc4ccco4)c(=N)n3C(C)C)c(=O)n2c1	-12%	3	·	i	-16%	5%
COc1ccc(-c2noc(CSc3nnc(C)n3-c3ccc(OC)cc3)n2)cc1	-20%	7	·	?	?	-25%
COc1ccc(N2CCN(CCCNC(=O)Cn3c(=O)c4cccn4c4ccccc43)CC2)cc1	-13%	-5	-60*	i	2%	-1%
O=C(N/N=C/c1ccc(O)cc1O)/C(=C/c1ccccc1)CCO	10µM*	5	5	?	?	-26%
O=C(C1CCCN(S(=O)(=O)c2cccs2)C1)N1CCN(c2cccc(Cl)c2)CC1 (stereo unspecified)	-35%	-7	·	?	?	-18%
O=C(c1ccccc1-n1cccn1)N1CCOc2c(cc(-c3ncc(C(F)(F)F)cc3Cl)cc2OCC2CCCO2)C1 (stereo unspecified)	·	·	·	i	·	·
Cc1nc2ccc(C(=O)N3CCc4c(cnc(C)c4CNC(=O)/C=C/c4cccs4)C3)cc2nc1C	·	·	·	i	·	·
CCOC(=O)c1c(-c2ccccc2)csc1NC(=O)c1cccc(N2C(=O)CCC2=O)c1	-8%	62*	44	i	43%	-14%
SMILES	ATXN2 expr inh	DRD3 agonist	DRD3 antagonist	S2 tox	TGFb inhibitor	HepG2 viability
Cc1oc(-c2ccccc2NS(C)(=O)=O)nc1CN(C)Cc1ccc(Cl)cc1	·	·	·	i	·	·
Cc1ccc2c(CNCc3ccc(C)o3)c(C(=O)O)n(Cc3ccc(F)cc3)c2c1	?	5	·	·	-29%	-45%
O=C(CCCc1ccccc1)Nc1ccnn1C1CCN(Cc2ccccc2F)CC1	-12%	-2	-15	i	-3%	-3%
COc1cc(/C=N/OCC(=O)NC2CCCCC2)ccc1OCc1ccccc1	20%	1	11	i	-10%	-19%
CCOC(=O)c1sc2nc(C)nc(NCCc3ccccn3)c2c1C	-27%	5	-2	i	4%	12%
CCc1nn(C(C)C(=O)N2CCN(c3cccc(C(F)(F)F)c3)CC2)c(=O)c2cc3occc3n12 (stereo unspecified)	8%	-7	·	i	-15%	-2%
CC(=O)Nc1cc(NC(C)=O)cc(-c2nc3ccccc3[nH]2)c1	?	4	4	32µM*!	7.1µM*!	13µM*!
Cc1ccc(-c2ccc(C3C(C#N)=C(N)Oc4n[nH]c(C)c43)o2)cc1 (stereo unspecified)	-3%	0	-26	i	?	16µM*
Cn1c(=O)cc(SCC(=O)NCCCN2CCN(c3ccccc3F)CC2)c2ccccc21	-7%	-5	-71*	i	5%	-48%
Oc1cccc2ccc(/C=C/c3ccccc3Cl)nc12	·	-22	-176*	i	?	-24%
CC1=C(C(=O)N(C(C)C)C(C)C)CC(CC(=O)NC2CCCCC2)C(=O)N1Cc1ccc(C(C)(C)C)cc1 (stereo unspecified)	?	-9	-1	?	?	13µM*
CCN1C(=O)[C@H]2[C@@H](c3ccc(-c4ccc(F)cc4)c(OC)c3)N[C@@](C)(C(=O)OC)[C@H]2C1=O	-11%	-12	-51*	i	-13%	-13%
CC(=O)Nc1ccc(S(=O)(=O)N2CCC(c3nc4ccc(C)cc4[nH]3)CC2)cc1	-14%	-1	-92*	i	?	15%
COCCCNC(=O)[C@H](Cc1ccccc1)NC(=O)CC[C@H]1O[C@@H](n2ccc(=O)[nH]c2=O)[C@H](O)[C@@H]1O	-8%	-9	-56*	i	-6%	-9%
CCC(C(=O)OCc1cc(=O)n2nc(CCOC)sc2n1)c1ccccc1 (stereo unspecified)	-5%	-17	·	i	12%	-50%
CC(C)Cn1cc(C(=O)NCCCN2CCC(C)CC2)c2c3ccccc3n(C)c2c1=O	4%	-42	-83*	i	-20%	12%
COc1ccc(Cl)cc1NC(=O)c1c(NCc2cccnc2)sc2c1CCC(C)C2 (stereo unspecified)	·	-2	·	·	8.9µM*	10µM*
COc1ccccc1C(=O)C1CCCN(Cc2ccc(Oc3ncccn3)cc2)C1 (stereo unspecified)	-9%	-16	0	i	-6%	-16%
CCc1nnc(NC(=O)CCC(=O)N2CCN(CCOc3ccc(C)cc3)CC2)s1	-11%	45*	0	i	-3%	-22%
CCc1ccc(S(=O)(=O)NCc2ccc(C(=O)NCCN(Cc3ccccc3)C(C)C)cc2)cc1	?	-16	-91*	?	?	-30%
